PubChem BioAssay (NCATS)
Inconclusive results are not listed. Activity calls are given as the source filed them. Unless noted, calls come from the whole dose curve; as a rule, active = well fitted curve in the direction sought with a large enough effect; inconclusive = small, poorly fitted or top-dose-only effect, or another doubt; inactive = no such curve, though single readings can be large; an effect the other way counts as inactive or inconclusive.

What was measured:
[1] = target: Glucocorticoid receptor (Homo sapiens) (UniProt P04150); assay: GR-GFP Redistribution (AID 450;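 active = compounds whose dose series gives a full or clear partial fitted curve of increased nuclear translocation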; note: potency is the fitted concentration of half-maximal effect); settings: U2OS GR-GFP nuclear translocation, laser cytometry, 2 h
Chain of Glucocorticoid receptor (Homo sapiens) (P04150 whole entry, looked up, the tested form may be a part): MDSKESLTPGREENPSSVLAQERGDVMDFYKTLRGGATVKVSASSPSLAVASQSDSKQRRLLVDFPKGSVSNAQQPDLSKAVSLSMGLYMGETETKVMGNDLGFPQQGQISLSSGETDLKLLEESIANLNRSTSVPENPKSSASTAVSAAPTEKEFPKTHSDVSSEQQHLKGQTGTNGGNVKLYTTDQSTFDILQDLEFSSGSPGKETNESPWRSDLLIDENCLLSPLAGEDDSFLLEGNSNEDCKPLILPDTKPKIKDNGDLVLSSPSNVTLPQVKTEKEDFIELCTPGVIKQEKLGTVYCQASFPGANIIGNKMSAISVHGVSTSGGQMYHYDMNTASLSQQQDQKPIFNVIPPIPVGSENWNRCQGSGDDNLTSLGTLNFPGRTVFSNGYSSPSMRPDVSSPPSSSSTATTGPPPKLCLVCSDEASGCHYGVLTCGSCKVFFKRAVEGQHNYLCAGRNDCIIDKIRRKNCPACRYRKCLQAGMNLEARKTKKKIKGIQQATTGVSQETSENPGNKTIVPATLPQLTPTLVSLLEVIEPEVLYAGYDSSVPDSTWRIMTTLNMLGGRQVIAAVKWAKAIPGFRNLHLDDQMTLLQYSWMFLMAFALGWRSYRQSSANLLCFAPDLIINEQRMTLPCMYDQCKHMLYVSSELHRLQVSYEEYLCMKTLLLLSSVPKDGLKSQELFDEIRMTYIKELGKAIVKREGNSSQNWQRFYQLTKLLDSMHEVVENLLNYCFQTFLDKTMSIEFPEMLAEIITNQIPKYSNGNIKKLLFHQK

[2] = target: Glucocorticoid receptor (Homo sapiens) (UniProt P04150); assay: GR-EFC Redistribution (AID 451; calls by dose curve; note: potency is the fitted concentration of half-maximal effect); settings: CHO-K1 GR-EFC translocation, beta-gal luminescence, 2 h
Outline: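 Translocation of GR-ED fusion to nuclear EA restores b-gal, read by luminescence after 1 h room-temperature detection. Engineered CHO-K1 biosensor cells, 1,000/well, exposed 2 h at 37 C to titrations up to 46 uM final.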

[3] = target: Mitogen-activated protein kinase 10 (Mus musculus) (UniProt Q61831); assay: JNK3 AlphaScreen Assay (AID 530; active = well fitted curve in either direction with a large enough effect, not every such curve was filed as active;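 note: kinase came from lysate of stimulated human HepG2 cells; signal reports phosphorylation of biotinylated GST-cJun 1-79 at Ser73 with 10 µM ATP; % is set by controls: 0 for no effect and ±100 for the full control effect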); settings: JNK3 lysate, c-Jun phosphorylation; series mostly up to 57.1 µM
Outline: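 Room-temperature AlphaScreen kinase assay; pre-activated HepG2 lysate as JNK3 source, biotin-GST-cJun(1-79) substrate, 10 uM ATP, compound 15 min preincubation.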

[4] = qHTS Assay for Lipid Storage Modulators (AID 1519; calls by dose curve; for activity change, negative = inhibition: % is set by controls: 0 for no effect and ±100 for the full control effect); settings: Drosophila S3 cells, BODIPY lipid droplet/cell ratio, laser cytometry, cells loaded with oleic acid
Outline: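 Cells seeded at 5,000 per well were treated with compounds over a concentration series and loaded with oleic acid (400 uM, as added). Lipid droplet fluorescence (488 nm excitation, 500-530 nm channel) was read by laser-scanning cytometry and normalized to 20 uM Triacsin C.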

[5] = target: Ubiquitin carboxyl-terminal hydrolase 1 (Homo sapiens) (UniProt O94782); assay: Inhibitors of USP1/UAF1: Pilot qHTS (AID 504865); settings: purified USP1/UAF1, Ub-rhodamine cleavage fluorescence; series mostly up to 114 µM; note: nearly all actives have a fitted effect of over 35% in size; note: potency is the fitted concentration of half-maximal effect;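 for activity change, negative = inhibition: rhodamine fluorescence freed from ubiquitin-rhodamine substrate followed over time; top concentration of the series differs between compounds; % is set by controls: 0 for no effect and ±100 for the full control effect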
Chain of Ubiquitin carboxyl-terminal hydrolase 1 (Homo sapiens) (O94782 whole entry, looked up): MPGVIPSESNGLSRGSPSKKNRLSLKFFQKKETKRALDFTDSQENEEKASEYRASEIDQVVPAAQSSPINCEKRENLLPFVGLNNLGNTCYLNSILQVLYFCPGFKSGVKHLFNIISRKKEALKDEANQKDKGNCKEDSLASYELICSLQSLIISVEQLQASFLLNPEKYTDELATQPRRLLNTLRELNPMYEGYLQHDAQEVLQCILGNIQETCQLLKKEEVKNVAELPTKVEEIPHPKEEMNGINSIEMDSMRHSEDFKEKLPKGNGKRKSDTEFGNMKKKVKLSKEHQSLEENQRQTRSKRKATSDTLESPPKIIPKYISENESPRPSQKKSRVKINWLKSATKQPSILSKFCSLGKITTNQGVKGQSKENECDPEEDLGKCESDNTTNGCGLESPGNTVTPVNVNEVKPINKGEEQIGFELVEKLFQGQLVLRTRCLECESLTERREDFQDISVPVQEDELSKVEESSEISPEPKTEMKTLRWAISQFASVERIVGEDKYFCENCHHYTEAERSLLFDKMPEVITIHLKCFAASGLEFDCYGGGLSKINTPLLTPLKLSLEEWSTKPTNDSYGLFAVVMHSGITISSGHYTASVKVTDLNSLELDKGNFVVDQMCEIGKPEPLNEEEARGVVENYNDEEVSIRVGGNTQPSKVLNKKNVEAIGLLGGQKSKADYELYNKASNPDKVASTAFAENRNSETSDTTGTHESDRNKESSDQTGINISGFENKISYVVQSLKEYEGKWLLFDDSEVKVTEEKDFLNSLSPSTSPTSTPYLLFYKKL
Outline: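 In 50mM HEPES pH 7.8 containing 0.5mM EDTA, 1mM TCEP, 0.1 mg/ml BSA and 0.01% Tween-20, 1nM USP1/UAF1 is exposed to compound for 15 min, then Ub-Rho (150nM final) is added and fluorescence is read over time.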

[6] = target: DNA dC->dU-editing enzyme APOBEC-3G (Homo sapiens) (UniProt Q9HC16); assay: qHTS for inhibitors of Vif-A3G interactions: Validation (AID 588379); settings: Vif-A3G protein interaction assay; series mostly up to 46.1 µM; note: 0% is about no effect
Chain of DNA dC->dU-editing enzyme APOBEC-3G (Homo sapiens) (Q9HC16 whole entry, looked up): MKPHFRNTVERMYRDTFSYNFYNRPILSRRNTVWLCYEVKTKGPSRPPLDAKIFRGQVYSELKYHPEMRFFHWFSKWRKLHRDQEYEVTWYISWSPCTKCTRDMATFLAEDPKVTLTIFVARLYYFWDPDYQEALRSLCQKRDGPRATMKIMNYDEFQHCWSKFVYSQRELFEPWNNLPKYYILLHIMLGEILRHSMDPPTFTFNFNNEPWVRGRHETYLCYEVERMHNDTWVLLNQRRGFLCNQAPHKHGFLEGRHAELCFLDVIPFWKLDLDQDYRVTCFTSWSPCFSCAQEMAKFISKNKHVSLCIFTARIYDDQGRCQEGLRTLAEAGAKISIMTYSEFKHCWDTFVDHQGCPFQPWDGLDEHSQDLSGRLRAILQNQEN
Outline: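 HeLa cells stably expressing Vif and A3G-eYFP, 700 cells/well, incubated overnight at 37 deg C, then exposed to compound overnight at 37 deg C. Inhibition of Vif-mediated degradation read as increased yellow fluorescence (Ex 488/Em 500-530) by laser-scanning cytometry.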

[7] = test system: Zika virus NS2B-NS3 protease; assay: Primary screen GU AMC qHTS for Zika virus inhibitors (AID 1347154); settings: Zika NS2B-NS3 unlinked protease, AMC fluorogenic substrate; series mostly up to 54.1 µM; note: nearly all actives have a fitted effect of over 70% in size; note: potency is the fitted concentration of half-maximal effect;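 for activity change, negative = inhibition: 0% = no-inhibitor control and -100% = no-enzyme control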
Outline: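 Fluorogenic AMC-substrate cleavage by noncovalent NS2B-NS3 protease complex (25 nM, pH 8.0 Tris buffer with Tween 20) followed for 15 minutes at room temperature (~20% conversion). Percent inhibition from ex340/em450 signal change, fitted by 4-parameter Hill equation.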

[8] = target: Cytochrome P450 1A2 (Homo sapiens) (UniProt P05177); assay: p450-cyp1a2 (AID 410; calls by dose curve; note: potency is the fitted concentration of half-maximal effect;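 for activity change, negative = inhibition: -100% = full effect of reference inhibitor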); settings: recombinant CYP1A2, luciferin-ME demethylation, luminescence; series mostly up to 57 µM
Chain of Cytochrome P450 1A2 (Homo sapiens) (P05177 whole entry, looked up): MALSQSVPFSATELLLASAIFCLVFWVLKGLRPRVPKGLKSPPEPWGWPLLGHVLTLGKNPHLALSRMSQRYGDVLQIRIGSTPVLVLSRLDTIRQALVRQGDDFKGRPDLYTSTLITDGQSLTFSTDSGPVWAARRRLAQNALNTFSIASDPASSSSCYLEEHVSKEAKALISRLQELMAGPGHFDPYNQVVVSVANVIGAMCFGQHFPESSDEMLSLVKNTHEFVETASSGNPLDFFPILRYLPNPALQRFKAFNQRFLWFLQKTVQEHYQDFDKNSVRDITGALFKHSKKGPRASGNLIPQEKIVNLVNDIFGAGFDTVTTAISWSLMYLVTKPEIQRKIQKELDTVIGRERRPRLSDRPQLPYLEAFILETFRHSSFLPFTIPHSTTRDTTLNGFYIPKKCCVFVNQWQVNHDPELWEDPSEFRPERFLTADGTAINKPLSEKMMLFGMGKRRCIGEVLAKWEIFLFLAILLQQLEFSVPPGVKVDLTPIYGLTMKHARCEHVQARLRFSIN
Outline: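 Inhibition was calculated relative to 57 uM furafylline (full inhibition). The reaction used human CYP1A2 at 20nM with Luciferin-ME at its Km, 100uM, driven by an NADPH-regenerating system for 60 min at room temperature.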

[9] = target: 3',5'-cyclic-AMP phosphodiesterase 4B (Homo sapiens) (UniProt Q07343); assay: qHTS Assay for Inhibitors of PDE-IV (AID 607; active = well fitted activation curve with a large enough effect in the main read-out, with a control signal flat, not every such curve was filed as active; note: % of control where 0% means no effect); settings: HEK293 ACTOne CNG channel cells, membrane potential fluorescence; series mostly up to 22.9 µM
Chain of 3',5'-cyclic-AMP phosphodiesterase 4B (Homo sapiens) (Q07343 whole entry, looked up): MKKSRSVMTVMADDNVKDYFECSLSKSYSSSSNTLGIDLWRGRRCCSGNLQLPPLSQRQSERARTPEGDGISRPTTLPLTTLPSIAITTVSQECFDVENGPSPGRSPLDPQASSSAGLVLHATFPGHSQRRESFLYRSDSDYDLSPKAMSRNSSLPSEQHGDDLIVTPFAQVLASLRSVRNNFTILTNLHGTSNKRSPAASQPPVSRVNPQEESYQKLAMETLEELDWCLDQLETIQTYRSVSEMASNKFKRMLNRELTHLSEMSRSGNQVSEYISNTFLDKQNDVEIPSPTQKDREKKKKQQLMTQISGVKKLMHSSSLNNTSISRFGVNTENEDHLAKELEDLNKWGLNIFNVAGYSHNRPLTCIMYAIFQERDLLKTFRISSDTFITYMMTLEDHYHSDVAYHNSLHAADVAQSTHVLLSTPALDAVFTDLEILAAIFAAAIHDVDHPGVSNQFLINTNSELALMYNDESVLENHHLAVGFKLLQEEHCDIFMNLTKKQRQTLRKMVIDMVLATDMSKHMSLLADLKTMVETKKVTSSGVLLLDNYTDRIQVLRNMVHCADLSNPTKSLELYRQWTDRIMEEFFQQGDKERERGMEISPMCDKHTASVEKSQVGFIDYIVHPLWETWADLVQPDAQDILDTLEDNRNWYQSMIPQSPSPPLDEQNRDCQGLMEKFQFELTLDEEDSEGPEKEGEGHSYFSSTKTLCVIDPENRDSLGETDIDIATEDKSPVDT
Outline: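 HEK293 ACTOne cells with CNG channel (1000/well), endogenous PDE4; membrane potential dye, compounds up to 22.9 uM final. Fluorescence Ex 535/Em 590; RO 20-1724 (100 uM final) as reference.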

[10] = target: Cytochrome P450 3A4 (Homo sapiens) (UniProt P08684); assay: qHTS Assay for Activators of Cytochrome P450 3A4 (AID 885); settings: recombinant CYP3A4, Luciferin-PPXE luminescence, 60 min; series mostly up to 57.1 µM; note: nearly all actives have a fitted effect of over 65% in size
Chain of Cytochrome P450 3A4 (Homo sapiens) (P08684 whole entry, looked up): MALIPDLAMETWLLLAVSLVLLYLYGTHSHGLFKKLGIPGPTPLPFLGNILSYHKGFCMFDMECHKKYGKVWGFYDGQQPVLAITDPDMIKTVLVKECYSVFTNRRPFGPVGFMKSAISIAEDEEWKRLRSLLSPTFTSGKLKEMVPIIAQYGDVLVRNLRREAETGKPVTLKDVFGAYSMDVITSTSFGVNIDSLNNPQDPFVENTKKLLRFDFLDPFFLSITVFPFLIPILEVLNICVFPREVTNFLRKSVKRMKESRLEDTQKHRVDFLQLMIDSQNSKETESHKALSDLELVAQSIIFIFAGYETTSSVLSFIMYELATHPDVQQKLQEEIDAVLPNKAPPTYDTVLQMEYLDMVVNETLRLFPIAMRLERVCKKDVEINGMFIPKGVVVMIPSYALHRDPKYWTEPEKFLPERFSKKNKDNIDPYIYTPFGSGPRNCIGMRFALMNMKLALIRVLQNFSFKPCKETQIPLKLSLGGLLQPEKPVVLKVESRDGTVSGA
Outline: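 Human CYP3A4 (20 nM) with Luciferin-PPXE at 25 uM (its KM) in 200 mM KPO4; 10 min compound preincubation, then NADPH regeneration and 60 min reaction at RT. Luciferin read by luminescence; normalized to 57 uM ketoconazole full inhibition.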

[11] = target: Guanine nucleotide-binding protein G(i) subunit alpha-1 (Homo sapiens) (UniProt P63096); assay: qHTS Assay for Inhibitors of RGS12 GoLoco Motif Activity (Green Fluorophore) (AID 879); settings: Galphai1/FITC-RGS12 GoLoco peptide, fluorescence polarization; series mostly up to 57.1 µM;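 note: 0% = labeled peptide with Gαi1 and full inhibition = labeled peptide alone without protein; negative values mean loss of peptide binding seen as reduced polarization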
Chain of Guanine nucleotide-binding protein G(i) subunit alpha-1 (Homo sapiens) (P63096 whole entry, looked up): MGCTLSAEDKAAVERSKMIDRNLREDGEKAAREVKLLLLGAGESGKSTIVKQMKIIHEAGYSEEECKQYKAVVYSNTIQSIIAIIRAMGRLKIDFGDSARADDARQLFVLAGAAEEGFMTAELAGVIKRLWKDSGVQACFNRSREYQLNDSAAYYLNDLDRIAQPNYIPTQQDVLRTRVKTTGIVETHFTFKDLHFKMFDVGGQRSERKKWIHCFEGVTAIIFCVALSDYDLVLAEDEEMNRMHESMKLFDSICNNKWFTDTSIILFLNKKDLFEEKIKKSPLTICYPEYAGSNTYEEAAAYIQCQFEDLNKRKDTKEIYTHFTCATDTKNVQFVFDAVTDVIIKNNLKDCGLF
Outline: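 Fluorescence polarization assay: 50 nM Gαi1 with 10 nM FITC-labeled RGS12 GoLoco peptide in 10 mM Tris pH 7.5, 150 mM NaCl, 0.1 mM GDP, 0.05% NP40, 10 min at room temperature with compound.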

[12] = target: Muscarinic acetylcholine receptor M1 (Rattus norvegicus) (UniProt P08482); assay: qHTS Assay for Antagonists of Acetylcholine Muscarinic M1 Receptor: Kinetic Measurement of Intracellular Calcium Response (AID 943); settings: M1-expressing cells, kinetic intracellular calcium fluorescence; series mostly up to 35.3 µM;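 note: Fluo-4 calcium signal as peak divided by basal fluorescence over 4 min; nearly all actives have a fitted effect of over 75% in size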
Chain of Muscarinic acetylcholine receptor M1 (Rattus norvegicus) (P08482 whole entry, looked up): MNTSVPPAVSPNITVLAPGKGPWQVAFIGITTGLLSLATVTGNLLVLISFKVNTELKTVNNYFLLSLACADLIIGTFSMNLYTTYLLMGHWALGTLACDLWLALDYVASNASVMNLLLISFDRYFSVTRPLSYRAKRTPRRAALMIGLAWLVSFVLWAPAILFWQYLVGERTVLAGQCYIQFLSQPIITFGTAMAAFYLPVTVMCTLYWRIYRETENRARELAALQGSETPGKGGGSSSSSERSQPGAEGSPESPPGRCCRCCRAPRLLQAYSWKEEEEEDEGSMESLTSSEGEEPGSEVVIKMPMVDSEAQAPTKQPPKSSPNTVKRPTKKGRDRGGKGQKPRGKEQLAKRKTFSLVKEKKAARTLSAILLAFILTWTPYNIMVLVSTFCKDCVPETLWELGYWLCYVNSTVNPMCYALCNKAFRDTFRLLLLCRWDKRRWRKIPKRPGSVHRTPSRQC
Outline: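 Intracellular calcium flux, recorded with Fluo-4 in a kinetic plate reader, served as signal; the response to carbachol at EC80 (100 nM final) was taken as maximal over minimal fluorescence after a 10 min compound pre-incubation in rat M1-CHO cells.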

[13] = target: Muscarinic acetylcholine receptor M1 (Rattus norvegicus) (UniProt P08482); assay: qHTS Assay for Antagonists of Acetylcholine Muscarinic M1 Receptor: Measurement of IP-One Response (AID 944); settings: CHO-M1 cells, IP-One HTRF, antagonist mode; series mostly up to 46.1 µM; note: nearly all actives have a fitted effect of over 75% in size
Outline: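 Steps: plate transfected CHO-M1 cells overnight; add test compound, 10 min; add carbachol (200 nM, EC80) in stimulation buffer with LiCl; incubate 30 min; add labelled IP1 tracer and anti-IP1 antibody in lysis buffer; read HTRF after 10 min.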

[14] = target: Pyruvate kinase (Leishmania mexicana) (UniProt Q27686); assay: qHTS Validation Assay for Inhibitors of Leishmania Mexicana Pyruvate Kinase (AID 945);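 note: 0% = DMSO only neutral control wells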; settings: purified L. mexicana pyruvate kinase, enzyme activity, E451W mutant enzyme; series mostly up to 57.5 µM
Outline: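 LmPYK E451W 0.2 nM; 0.5 mM PEP, 0.1 mM ADP, 7 mM MgCl2, 50 mM KCl, imidazole pH 7.2, 0.01% Tween 20, 0.05% BSA; 1 h RT; PKLight luminescence; DMSO-normalized.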

[15] = target: Pyruvate kinase PKM (Homo sapiens) (UniProt P14618); assay: qHTS Assay for Activators of Human Muscle Pyruvate Kinase (AID 954; active = well fitted curve in the direction sought with a large enough effect, not every such curve was filed as active;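 note: 0% = uninhibited enzyme and -100% = no enzyme or full thiadiazolimine inhibition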); settings: purified human muscle pyruvate kinase, luciferase-coupled luminescence, 1 h; series mostly up to 57.5 µM
Outline: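 Purified human PKM2 (0.1 nM) with 0.5 mM PEP (Km) and 0.1 mM ADP in 50 mM imidazole pH 7.2, KCl, MgCl2, 1 h at room temperature; ATP formed read by coupled luciferase luminescence. Normalized to no-enzyme/110 uM thiadiazolimine inhibition; 0.3 nM enzyme column for activation.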

[16] = target: alpha-glucosidase (Oryza sativa, rice) (UniProt Q653V4); assay: Counterscreen for Glucocerebrosidase Inhibitors: qHTS Assay for Rice alpha-Glucosidase at pH 5.0 (AID 997); settings: rice alpha-glucosidase enzyme activity; series mostly up to 76.9 µM;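 note: 0% = full activity with enzyme and -100% = basal without enzyme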
Outline: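 Rice alpha-glucosidase (4 nM final) with 400 uM 4-methylumbelliferyl-alpha-D-glucopyranoside in citrate buffer pH 5.0, 20 min at room temperature, stopped at pH 10; fluorescence 365/440 nm, compounds 0.7 nM–77 uM, AC50 from Hill fits.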

[17] = target: Cytochrome P450 3A4 (Homo sapiens) (UniProt P08684); assay: qHTS Assay for Inhibitors and Substrates of Cytochrome P450 3A4 (AID 884); settings: recombinant CYP3A4, Luciferin-PPXE luminescence; series mostly up to 57.1 µM; note: nearly all actives have a fitted effect of over 50% in size; note: potency is the fitted concentration of half-maximal effect
Outline: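 20 nM human CYP3A4 with 25 uM Luciferin-PPXE (at KM) in 200 mM KPO4, preincubated 10 min with compound; NADPH regeneration started a 60 min RT reaction. Luciferin detected by luminescence, normalized to 57 uM ketoconazole as full inhibition.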

[18] = target: Cytochrome P450 2D6 (Homo sapiens) (UniProt P10635); assay: qHTS Assay for Inhibitors and Substrates of Cytochrome P450 2D6 (AID 891); settings: recombinant CYP2D6, luciferin-ME EGE luminescence; series mostly up to 57.1 µM; note: nearly all actives have a fitted effect of over 60% in size; note: potency is the fitted concentration of half-maximal effect
Outline: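 Human CYP2D6 (5 nM) with 30 uM Luciferin-ME EGE (at Km) in 100 mM KPO4, compound preincubated 10 min, then NADPH regeneration system for 60 min at room temperature. Luciferin read by luminescence; normalized to 1.43 uM quinidine.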

[19] = target: Cytochrome P450 2C19 (Homo sapiens) (UniProt P33261); assay: qHTS Assay for Inhibitors and Substrates of Cytochrome P450 2C19 (AID 899); settings: recombinant CYP2C19, luciferin-H EGE luminescence; series mostly up to 57.1 µM; note: nearly all actives have a fitted effect of over 60% in size; note: potency is the fitted concentration of half-maximal effect
Chain of Cytochrome P450 2C19 (Homo sapiens) (P33261 whole entry, looked up): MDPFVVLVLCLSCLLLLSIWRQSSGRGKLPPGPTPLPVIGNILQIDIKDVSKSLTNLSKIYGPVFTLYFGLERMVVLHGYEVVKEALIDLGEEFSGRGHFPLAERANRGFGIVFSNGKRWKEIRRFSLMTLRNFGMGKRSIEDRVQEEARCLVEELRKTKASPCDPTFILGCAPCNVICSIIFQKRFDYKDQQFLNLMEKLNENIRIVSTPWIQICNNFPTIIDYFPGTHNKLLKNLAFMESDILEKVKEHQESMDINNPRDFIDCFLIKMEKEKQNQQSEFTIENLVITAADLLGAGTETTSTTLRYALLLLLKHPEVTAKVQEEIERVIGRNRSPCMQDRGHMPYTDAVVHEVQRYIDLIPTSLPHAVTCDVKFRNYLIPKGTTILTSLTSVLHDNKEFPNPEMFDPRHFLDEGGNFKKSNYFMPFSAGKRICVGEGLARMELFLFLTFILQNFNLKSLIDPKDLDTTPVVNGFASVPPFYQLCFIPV
Outline: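 Luminescence readout of luciferin formed from 10uM Luciferin-H EGE (KM level) by 5 nM CYP2C19 in 50mM KPO4. 60 min NADPH-driven reaction at 37C after 10 min compound preincubation; data scaled to 57uM ketoconazole inhibition.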

[20] = target: Cytochrome P450 2C9 (Homo sapiens) (UniProt P11712); assay: qHTS Assay for Inhibitors and Substrates of Cytochrome P450 2C9 (AID 883); settings: recombinant CYP2C9, luciferin-H luminescence, 60 min; series mostly up to 57.1 µM; note: nearly all actives have a fitted effect of over 60% in size
Outline: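 Luminescent read-out of deoxyluciferin hydroxylation, normalized to 57uM sulphaphenazole (AC100). Reaction: 10nM enzyme, 100uM Luciferin-H (equal to KM), 25mM KPO4, 10 min compound preincubation, then 60 min with NADPH regeneration, both at 37C.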

[21] = Confirmatory screen GU Rhodamine qHTS for Zika virus inhibitors qHTS (AID 1347157); settings: purified enzyme assay, Rhodamine110 substrate fluorescence, 15 min; series mostly up to 114 µM;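 note: plate controls were no-inhibitor wells for no effect and no-enzyme wells for full effect; nearly all actives have a fitted effect of over 70% in size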
Outline: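 Percent inhibition came from the 15-min rise in Rhodamine110 fluorescence (1.5 microM substrate, ~15% conversion), normalized to no-inhibitor and no-enzyme wells and Hill-fitted. Unlinked protease, 25 nM, pH 8.0 Tris buffer; compounds up to 114 microM, 15-min preincubation.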

N[C@H]1CCN(O)C1=O
-12.7%: max response ([4]; measured here: lipid channel max response)
-8.46%: max response ([4]; measured here: cell count channel max response)
inactive: Potency [1] > 46 µM | Potency [2] > 46 µM | Potency [3] | activity change, negative = inhibition ([4]; at 57.5 µM (top of the series)) -6.49% | Potency [5] | Potency [6] | Potency [7]

OC[C@H]1O[C@H](n2cnc3c(NC4CCCC4)nc(Cl)nc32)[C@@H](O)[C@@H]1O
inactive: Potency [1] > 46 µM | Potency [2] > 46 µM | Potency [3] | Potency [9] | Potency [5] | Potency [6] | Potency [7]
active: Potency [8] 39.8 µM

CC(C)Oc1ccc2c(=O)c3cc(C(=O)O)ccc3oc2c1
inactive: Potency [8] | Potency [1] > 46 µM | Potency [2] > 46 µM | Potency [3] | Potency [9] | Potency [6] | Potency [7]

C[C@@]1(C(=O)O)NCCc2cc(O)c(O)cc21
inactive: Potency [8] | Potency [1] > 46 µM | Potency [2] > 46 µM | Potency [9] | Potency [10] | Potency [6]
active: Potency [5] 56.2 µM | Potency [7] 11.9 µM

C[N+](C)(C)CCCCCNCC12CC3CC(CC(C3)C1)C2
inactive: Potency [8] | Potency [2] > 46 µM | Potency [3] | Potency [9] | Potency [5] | Potency [7]

C[C@@H]1CNCCN1S(=O)(=O)c1cccc2cnccc12
inactive: Potency [1] > 46 µM | Potency [2] > 46 µM | Potency [3] | Potency [9] | outcome [11] | Potency [12] | Potency [13] | Potency [14] | outcome [15] | outcome [16] | Potency [6] | Potency [7]

O=C1CC2(CCCC2)CC(=O)N1CCCCNC[C@H]1COc2ccccc2O1
active: Potency [17] 0.631 µM | Potency [18] 5.01 µM
inactive: Potency [1] > 46 µM | Potency [2] > 46 µM | Potency [3] | Potency [10] | Potency [5] | Potency [6] | Potency [7]

CC(C)Oc1cccc(-n2c(CCc3c[nH]c4ccc(Br)cc34)nc3ccccc3c2=O)c1
inactive: Potency [1] > 46 µM | Potency [2] > 46 µM | Potency [3] | Potency [10] | Potency [6] | Potency [7]
active: Potency [17] 3.98 µM

Cc1c(C(=O)NN2CCCCC2)nn(-c2ccc(Cl)cc2Cl)c1-c1ccc(I)cc1
inactive: Potency [5] | Potency [6] | Potency [7]

CCCCCN=c1ccn(Cc2ccccc2)c2ccccc12
inactive: Potency [1] > 46 µM | Potency [2] > 46 µM | Potency [10] | Potency [6] | Potency [7]
active: Potency [8] 25.1 µM | Potency [19] 0.251 µM

O=S(c1ccccc1)c1ccc2nnnn2n1 (stereo not given)
inactive: Potency [3] | outcome [20] | outcome [17] | outcome [10] | outcome [18] | outcome [19] | Potency [6] | Potency [7]
active: outcome [8]

O=C(Nc1ccc(C(=O)OCc2cc(=O)n3nc(C4CC4)sc3n2)cc1)c1cccc(F)c1
inactive: Potency [21]

N=C(C[C@@H](O)COc1ccccc1-c1ccccc1)N1CCCCC1
inactive: Potency [1] > 46 µM | Potency [2] > 46 µM | Potency [3] | Potency [5] | Potency [6] | Potency [7]

CCCCCCCCCCCCCCCCCCc1ccc(C(=O)/C=C\C(=O)O)cc1
inactive: Potency [1] > 46 µM | Potency [2] > 46 µM | Potency [3] | Potency [6] | Potency [7]

O=C1c2ccccc2C(Cc2ccnc(F)c2)(Cc2ccnc(F)c2)c2ccccc21
active: Potency [17] 15.8 µM
inactive: Potency [10] | Potency [7]
